Screening results deposited in PubChem BioAssay by several laboratories.
SARS 3CLpro inh-1: SARS-CoV 3CLpro protease inhibitors, primary screen, biochemical, quenched FRET | Replicase polyprotein 1ab (Severe acute respiratory syndrome coronavirus), P0C6X7 | recombinant SARS-CoV 3CLpro, quenched FRET peptide cleavage | inhibition, % at 6 µM | 0.14% of 290,000 active | AID 1706, 2009; in the data active = inhibition above about 12%
RecA intein inh: Mtb RecA intein splicing inhibitors, primary screen, biochemical, fluorescence, HTS | Protein RecA (Mycobacterium tuberculosis (strain ATCC 25618 / H37Rv)), P9WHJ3 | cell-free RecA intein splicing | inhibition, % (concentration not given with the values) | 0.75% of 290,000 active | AID 2221, 2009; in the data active = inhibition above about 30%;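 note: 0% = vehicle wells and 100% = reference inhibitor control wells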
PrPC TRFRET: inhibitors of human cell surface prion protein PrPC, primary screen, cell-based, TR-FRET; Major prion protein (Homo sapiens), P04156; inhibition, % at 13.8 µM; 0.43% of 370,000 active; TR-FRET read-out; AID 720596, 2013; in the data active = inhibition above about 24%; note: 0% = median of the test wells and 100% = reference compound wells
Mtb hypoxia rep: PubChem AID 1159583; M. tuberculosis hypoxia-regulated fluorescent reporter, fluorescence; fluorescence inhibition, % (no concentration beside the values); 0.1% of 300,000 active; in the data active = fluorescence inhibition mostly above about 23%, no sharp cut-off; inactive = mostly below about 17%
PrP 5UTR inh: inhibition of PrP 5' UTR reporter expression | inhibition, % (no concentration beside the values) | AID 488862, 2010 | 0.35% of 340,000 active | cell-based PrP 5' UTR mRNA reporter, plate reader; in the data active = inhibition above about 52%; note: 0 = median of the neutral control wells
BJeLR lethal: MLPCN primary cell-based screen for lethality selective to Ras in HRASV12 cells; BJeLR (HRASV12) viability, CellTiter-Glo ATP luminescence, 48 h; inhibition, % (concentration not given with the values); 0.17% of 300,000 active; in the data active = inhibition above about 50%
SARS 3CLpro inh-2: confirmation of SARS coronavirus 3C-like protease inhibitors, retest, confirmation, biochemical | QFRET protease activity assay, 3CLpro | shares compounds with SARS 3CLpro inh-1 | inhibition, % at 6 µM | 36% of 380 active; in the data active = inhibition above about 13%
* = called active by the depositor; . = not tested or not shown. An excerpt weighted towards active compounds, which were near 1.4% of everything screened.

SMILES | SARS 3CLpro inh-1 | RecA intein inh | PrPC TRFRET | Mtb hypoxia rep | PrP 5UTR inh | BJeLR lethal | SARS 3CLpro inh-2
CC(=O)NC1C(=O)N(CCN2CCOCC2)c2ccc(F)cc21 (stereo not given) | 12* | 41* | 4 | 12 | -7 | 5 | 45*
Cn1cnc2cc(NC(=O)c3ccc(Cl)cc3)ccc21 | 33* | 6 | 4 | -4 | -44 | -13 | 31*
O=C(/C=C/c1cccs1)Nc1scc(-c2ccccc2)c1C(=O)O | 23* | 47* | -2 | 7 | -34 | 15 | 61*
CC(C)Cc1ccc(S(=O)(=O)Nc2ccc3[nH]c(=O)[nH]c3c2)cc1 | -4 | 0 | 10 | 0 | -16 | -2 | .
CC(C)Oc1ccc(/C=N/NC(=O)c2nnn(-c3nonc3N)c2CN(C)c2ccccc2)cc1 | 14* | 0 | 5 | . | -5 | 2 | 5
Cc1ccc(CN2C(=O)CSc3ccc(C(=O)NCCN4CCOCC4)cc32)cc1 | 19* | 5 | . | . | -3 | 0 | 8
N#CC(=Cc1ccc(N2CCOCC2)o1)C(=O)N1CCOCC1 | . | . | . | 26 | . | . | .
COc1ccccc1/C=C/CN1CCN(Cc2ccc(C)o2)C(CCO)C1 (stereo not given) | 1 | 4 | -4 | 8 | -24 | -6 | .
O=C(Oc1ccc(Br)cc1C(=O)/C=C/c1ccccc1F)c1ccco1 | 22* | 12 | 7 | -3 | -27 | 6 | 43*
C[C@@H]1O[C@@H](O[C@H]2[C@H](Oc3cc(O)c4c(c3)OC(c3ccc(O)cc3)CC4=O)O[C@H](CO)[C@@H](O)[C@@H]2O)[C@H](O)[C@H](O)[C@H]1O (stereo not given in full) | . | 0 | 2 | . | -15 | -1 | .
O=C(CSc1ncnc2scc(-c3ccccc3)c12)Nc1ccc(C(=O)O)cc1 | 13* | -1 | 1 | 4 | -34 | 5 | 6
Cc1c(C=NO)c2ccccn2c1C(=O)c1ccc(F)cc1 | . | . | . | 15 | . | . | .
Cc1ccc(C)c(S(=O)(=O)N2CCN(C(=O)c3ccc(N4CCCC4)c([N+](=O)[O-])c3)CC2)c1 | 13* | 6 | -3 | -6 | -8 | 3 | 5
COc1ccc(NC(=O)c2ccc3c(=O)n(-c4ccc(OC)cc4OC)c(=S)[nH]c3c2)cc1 | 14* | -1 | 18 | -13 | -5 | . | -4
CC(C)CC(=O)NC(c1ccccc1Cl)c1c(O)ccc2ccccc12 (stereo not given) | 13* | -1 | 16 | -9 | 7 | 1 | 2
C#CCOCCOCCOCCNc1nc(N2CCN(C(=O)Cn3cc(CCCN=C(N)N)nn3)CC2)nc(N2CCN(C(=O)C(C(C)CC)n3cc(CCCCN)nn3)CC2)n1 (stereo not given) | . | . | . | 10 | . | . | .
COC(=O)C1=C(c2ccc(F)cc2F)CC2CCC1N2C(=O)NCCNC(C)=O (stereo not given) | . | . | . | 6 | . | . | .
CCCCCCCCCCCCCCCC[n+]1ccc(C(N)=O)cc1 | 4 | . | 6 | 18 | -12 | . | .
Cc1cnc(C=NNC(N)=S)c2cccc(N)c12 | . | . | -2 | . | 10 | . | .
COc1ccc(NC(=O)Cc2ccccc2)cn1 | 5 | 1 | 10 | -7 | -21 | 4 | .
Cc1ccc(S(=O)(=O)N2CCN(S(=O)(=O)c3ccc4c(c3)OCCO4)CC2)cc1 | 12* | -3 | 4 | 9 | -24 | -7 | -3
Oc1ccc(Cl)cc1Cc1cc(Cl)ccc1O | 13* | 13 | 1 | 2 | -3 | 3 | 7
Cc1ccc(S(=O)(=O)NN=Cc2ccc(OCC(=O)NC(C)C)cc2)cc1 | . | . | . | 6 | . | . | .
CC(C)c1ccc(NC(=O)CSc2nc3ccsc3c(=O)n2Cc2ccc(C(=O)O)cc2)cc1 | 13* | 8 | -7 | 0 | 2 | -10 | 5
CSCCC(NC(=O)C(=Cc1ccc(F)cc1)NC(C)=O)C(=O)O (stereo not given) | . | . | . | -2 | . | . | .
SMILES | SARS 3CLpro inh-1 | RecA intein inh | PrPC TRFRET | Mtb hypoxia rep | PrP 5UTR inh | BJeLR lethal | SARS 3CLpro inh-2
Cc1nnc(SC(=O)N2c3ccccc3Sc3ccccc32)s1 | 24* | 17 | -3 | 15 | -32 | 7 | 38*
CCN(c1cccc(C)c1)S(=O)(=O)c1ccc2c(c1)CCN2C(C)=O | -1 | -1 | -6 | 15 | -15 | -10 | .
CCCC(=O)O[C@]1(C(=O)COC(C)=O)CCC2C3CC(F)C4=CC(=O)C=C[C@]4(C)[C@@]3(F)C(O)C[C@@]21C (stereo not given in full) | . | . | . | -11 | . | . | .
COc1ccc(C(=O)Oc2cccnc2)cc1 | 25* | 1 | 2 | . | -13 | -4 | 39*
COc1cccc(C=NNC(=O)CNC(=O)c2cccnc2)c1O | . | . | . | 7 | . | . | .
O=C(NC(=S)NNC(=O)c1cccs1)c1ccco1 | 3 | -2 | -2 | -2 | -46 | 0 | .
Cc1ccccc1Nc1nnc(SCC(=O)Nc2ncc(C(F)(F)F)cc2Cl)s1 | 20* | -4 | -3 | 6 | -16 | -2 | -4
COc1ccc(S(=O)(=O)Nc2ccc(F)cc2)cc1N(C)S(=O)(=O)c1ccc(Cl)cc1 | 17* | 8 | 10 | -3 | -1 | -2 | -2
COc1cccc(C(C(=O)NCC2CCCO2)N(C(=O)Cn2nnc3ccccc32)c2ccc(NC(C)=O)cc2)c1OC (stereo not given) | 15* | -2 | -3 | 11 | -23 | 7 | 9
COC(=O)c1ccc(NC(=O)c2ccc(NC(=O)c3ccco3)cc2)cc1 | 13* | -1 | -10 | -3 | -19 | 4 | -1
O=C(Oc1cccnc1)c1ccccc1[N+](=O)[O-] | 20* | . | 3 | 7 | -10 | 0 | 51*
COc1ccc2cc(C3(C)NC(=O)N(CC(=O)NCc4ccco4)C3=O)ccc2c1 (stereo not given) | 16* | -3 | 5 | 6 | 2 | -4 | 12*
c1ccc(-c2cn(CC3CCC(C4CCC(Cn5cc(-c6ccccn6)nn5)O4)O3)nn2)nc1 (stereo not given) | . | . | . | -2 | . | . | .
COc1cc(C=Nn2c(C)nc3ccccc3c2=O)cc(OC)c1O | . | . | . | -2 | . | . | .
CSc1ccccc1OCc1cc(C(=O)N(C)Cc2cnccn2)no1 | 14* | 4 | -2 | -6 | -36 | -6 | 1
OCCC1CC(O)C(O)[C@]2(CCc3ccccc3CO2)O1 (stereo not given in full) | . | . | . | 1 | . | . | .
CNC(=O)CON=Cc1ccc(N(C)C)cc1 | . | . | . | 13 | . | . | .
COc1ccc(C=C(C#N)C(=O)Nc2cccc(C)c2C)cc1C(=O)O | . | . | . | -2 | . | . | .
Cc1cc(C)n(C(=O)C(C#N)=CN(C)C)n1 | . | . | . | 1 | . | . | .
Cn1cnc2cc(OC(=O)c3ccccc3)ccc21 | 15* | -4 | 0 | -3 | -4 | -7 | 10
O=C(O)C(=Cc1cc2c(cc1[N+](=O)[O-])OCO2)c1cc2c(cc1Br)OCO2 | . | . | -8 | . | -23 | . | .
